These results are taken from PubChem BioAssay.

The test system of assay [1] is Human papillomavirus type 1a protein E7 (residues 44-93). Nature of the assay: HPV1a E7 fragment binders on microarrays, primary screen, biochemical, small-molecule microarray, residues 44-93, 635 nm fluorescence (AID 1108).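 Further: E7 fragment applied at 1 µg/mL in TBST for 1 h at 4 C; score combines spot fluorescence with its signal to noise ratio.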 The note with it: small-molecule microarray binding, fluorescence 635 nm; higher = more signal.
Assay [2] can be described thus: modulators of HCV replicon luciferase signal, primary screen, HCV replication inhibitor project, Huh7 cells, luciferase reporter (AID 1109).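 Further: huh7 hepatoma cells harbouring a luciferase neomycin HCV replicon reporter; luciferase luminescence as measure of HCV replicon replication; test concentration not given here.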 As to conditions: 48 h, higher = more signal. (In general: A replicon is a self-replicating genome or part of one, used to study replication in cells.)
Assay [3] has as its target Left-right determination factor 2 (Homo sapiens) (UniProt O00292). Nature of the assay: LEFTY2 binders on small-molecule microarrays, primary screen, biochemical, small-molecule microarray, 635 nm fluorescence scan (AID 1110). The note with it: LEFTY2 binding, higher = more signal.
Assay [4] addresses Calmodulin-1 (Homo sapiens) (UniProt P0DP23). The assay can be described thus: CALM1 binders on microarrays, EGTA buffer, profiling panel, biochemical, small-molecule microarray, Cy5-labelled CALM1 (AID 1111).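 Further: labelled calmodulin applied in Tris saline Tween buffer holding calcium plus EGTA and DTT.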 The note with it: Cy5-CALM1 binding fluorescence, higher = more signal.
Assay [5] has the same target. Nature of the assay: calcium-bound CALM1 binders on microarrays, profiling panel, artefact control for SMM control-protein annotation, biochemical, small-molecule microarray, Cy5-labelled CALM1, plus calcium (AID 1112).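 Further: score merges spot fluorescence with signal to noise from triplicate slides.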 As to conditions: Cy5-CALM1 binding fluorescence, higher = more signal.
Assay [6] is described as follows: small-molecule microarray binders of probe aWnt5a, primary screen, biochemical, biotinylated probe, 635/667 nm fluorescence (AID 1113).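 Further: score merges 667 nm fluorescence intensity with signal-to-noise per printed feature.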 The note with it: higher = more signal.
The nature of assay [7]: small-molecule microarray binders of probe aShh, primary screen, biochemical, biotinylated probe, 635/667 nm fluorescence (AID 1114).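 Further: probe is biotin-labelled aShh protein from a stem cell growth factor screen; measures binding of labelled protein to compounds printed on the slide; score merges feature fluorescence at 667 nm with signal-to-noise.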 The note with it: higher = more signal.
Assay [8] is described as follows: small-molecule microarray binders of probe aNog, primary screen, biochemical, biotinylated probe, 635/667 nm fluorescence (AID 1115).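 Further: probe is biotinylated aNog protein used at 0.15 µg/mL for 1 h at 4 C; z-score combines 667 nm fluorescence of each spot with its signal to noise.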 As to conditions: higher = more signal.
Assay [9] concerns the target Torsin-1A-interacting protein 1 (Homo sapiens) (UniProt Q5JTV8). The assay can be described thus: LAP1 binders from COS7 cell lysate, primary screen, small-molecule microarray, 635/667 nm fluorescence (AID 1116). The note with it: COS7-hLAP1 lysate binding, 635 nm fluorescence, higher = more signal.
Assay [10] concerns the target Alpha-bungarotoxin (Bungarus multicinctus) (UniProt P60615). The assay can be described thus: alpha-bungarotoxin binders on microarray, profiling panel, artefact control for SMM control protein annotation, biochemical, small-molecule microarray, Alexa647 label, 635/667 nm fluorescence (AID 1117). As to conditions: alpha-BTX-A647 binding fluorescence, higher = more signal.

In assay [11] the target is Albumin (Bos taurus) (UniProt P02769). Nature of the assay: bovine serum albumin binders on microarray, profiling panel, artefact control for SMM control protein annotation, biochemical, small-molecule microarray, Alexa647 label, 635/667 nm fluorescence (AID 1118).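 Further: score merges 667 nm emission intensity and signal-to-noise per printed compound spot.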 The note with it: BSA-A647 binding, fluorescence 635 nm, higher = more signal.
A short description of assay [12]: small-molecule microarray binders of probe aXIP, primary screen, biochemical, NeuroSMM set, 635/667 nm fluorescence (AID 1119).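 Further: probe is the protein aXip251-270 applied at 1 µg/mL to compound-printed slides; binding of probe to printed compounds measured as 667 nm fluorescence plus signal to noise.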 As to conditions: higher = more signal, called active from +8 up or from −8 down.
The nature of assay [13]: small-molecule binders of probe aNOTCH3, primary screen, biochemical, small-molecule microarray, 635/667 nm fluorescence (AID 1120).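 Further: probe is a biotin-tagged antibody raised against NOTCH3 rather than NOTCH3 protein; score merges spot fluorescence near 667 nm with spot signal to noise.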 As to conditions: higher = more signal.
Assay [14] is described as follows: small-molecule binders of probe aNOTCH2, primary screen, biochemical, small-molecule microarray, 635/667 nm fluorescence (AID 1121).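 Further: score merges feature fluorescence read at 667 nm with its signal to noise.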 As to conditions: higher = more signal.
Assay [15] deals with Carbonic anhydrase 2 (Homo sapiens) (UniProt P00918). Nature of the assay: CAII small-molecule binders, profiling panel, biochemical, small-molecule microarray, Alexa647-labelled CAII (AID 1122). The note with it: CAII-A647 binding fluorescence, higher = more signal.
Assay [16] is described as follows: COS7 lysate on small-molecule microarray, probe aHis, 635 nm (AID 1123).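 Further: z-score combines 667nm fluorescence intensity with signal-to-noise per printed compound spot.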 The note with it: COS7 cell lysate, fluorescence, higher = more signal.
Assay [17] in a line: compound binding in COS7 lysate, probe aLAP1, primary screen, cell lysate, small-molecule microarray (AID 1124).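 Further: lysate comes from COS7 cells expressing LAP1 and is applied at 0.3 µg/mL; score merges spot fluorescence near 667 nm with signal-to-noise over triplicate slides.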 As to conditions: probe aLAP1, fluorescence, higher = more signal.
Assay [18] relates to Sam68 (KHDRBS1). The assay can be described thus: Sam68 small-molecule binders, primary screen, biochemical, small-molecule microarray, 635 nm fluorescence (AID 1125).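 Further: score merges 667 nm channel intensity with signal to noise over triplicate slides.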 The note with it: small-molecule microarray binding, higher = more signal.
Assay [19] has as its system Chordin-like protein 2 (CHRDL2). The assay can be described thus: CHRDL2 small-molecule binders, primary screen, biochemical, small-molecule microarray, 635 nm fluorescence (AID 1126).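 Further: printed compound slides probed with Chrdl2 protein at 4 µg/mL for 1 h at 4 C; score merges 667 nm emission intensity with signal to noise over three replicate slides.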 As to conditions: small-molecule microarray binding, fluorescence 635 nm; higher = more signal.
The target in assay [20] is Concanavalin-A (Canavalia ensiformis) (UniProt P02866). Nature of the assay: ConA small-molecule binders, primary screen, artefact control for SMM control protein annotation, biochemical, small-molecule microarray, Alexa647 label, 635 nm (AID 1127).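 Further: z combines 667 nm emission intensity with signal-to-noise across three replicate slides.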 The note with it: ConA-A647 binding fluorescence, higher = more signal.

Calls of active or inactive are those of the source.

Torsin-1A-interacting protein 1 (Homo sapiens), sequence (Q5JTV8 whole entry, looked up): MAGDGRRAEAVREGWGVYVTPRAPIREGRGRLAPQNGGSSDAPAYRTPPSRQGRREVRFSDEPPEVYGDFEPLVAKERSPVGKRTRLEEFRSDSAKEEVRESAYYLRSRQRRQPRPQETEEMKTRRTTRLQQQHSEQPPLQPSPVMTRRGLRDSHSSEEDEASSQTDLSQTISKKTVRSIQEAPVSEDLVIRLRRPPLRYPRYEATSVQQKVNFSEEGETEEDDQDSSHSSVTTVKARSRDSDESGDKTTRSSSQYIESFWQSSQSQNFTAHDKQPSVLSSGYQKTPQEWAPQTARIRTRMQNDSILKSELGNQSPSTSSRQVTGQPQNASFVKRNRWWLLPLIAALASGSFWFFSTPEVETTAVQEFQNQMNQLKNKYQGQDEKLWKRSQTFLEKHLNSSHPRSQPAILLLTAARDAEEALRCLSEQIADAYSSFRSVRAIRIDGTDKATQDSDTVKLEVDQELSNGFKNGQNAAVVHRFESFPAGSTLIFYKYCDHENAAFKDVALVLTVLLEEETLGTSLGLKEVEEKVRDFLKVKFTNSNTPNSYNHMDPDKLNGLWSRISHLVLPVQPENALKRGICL
Concanavalin-A (Canavalia ensiformis), sequence (P02866 whole entry, looked up): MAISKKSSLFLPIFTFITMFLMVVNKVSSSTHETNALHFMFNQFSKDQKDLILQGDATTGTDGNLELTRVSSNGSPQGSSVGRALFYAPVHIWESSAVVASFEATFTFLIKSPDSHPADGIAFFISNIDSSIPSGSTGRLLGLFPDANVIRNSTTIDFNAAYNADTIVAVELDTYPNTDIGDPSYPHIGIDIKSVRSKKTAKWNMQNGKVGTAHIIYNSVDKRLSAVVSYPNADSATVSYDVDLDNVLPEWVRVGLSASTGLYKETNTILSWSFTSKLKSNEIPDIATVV
Left-right determination factor 2 (Homo sapiens), sequence (O00292 whole entry, looked up): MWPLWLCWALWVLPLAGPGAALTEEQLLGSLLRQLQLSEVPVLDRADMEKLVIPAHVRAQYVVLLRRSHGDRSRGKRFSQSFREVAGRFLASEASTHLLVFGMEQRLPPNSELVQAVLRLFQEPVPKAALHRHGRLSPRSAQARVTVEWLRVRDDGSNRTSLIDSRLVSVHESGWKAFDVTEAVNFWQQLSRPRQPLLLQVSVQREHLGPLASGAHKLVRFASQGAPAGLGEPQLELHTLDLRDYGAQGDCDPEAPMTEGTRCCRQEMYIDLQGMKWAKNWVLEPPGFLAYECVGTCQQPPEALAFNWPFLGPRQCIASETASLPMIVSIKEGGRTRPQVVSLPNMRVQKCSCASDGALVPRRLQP
Alpha-bungarotoxin (Bungarus multicinctus), sequence (P60615 whole entry, looked up): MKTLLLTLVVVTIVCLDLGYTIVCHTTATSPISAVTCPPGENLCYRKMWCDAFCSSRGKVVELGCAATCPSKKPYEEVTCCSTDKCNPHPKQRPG
Albumin (Bos taurus), sequence (P02769 whole entry, looked up): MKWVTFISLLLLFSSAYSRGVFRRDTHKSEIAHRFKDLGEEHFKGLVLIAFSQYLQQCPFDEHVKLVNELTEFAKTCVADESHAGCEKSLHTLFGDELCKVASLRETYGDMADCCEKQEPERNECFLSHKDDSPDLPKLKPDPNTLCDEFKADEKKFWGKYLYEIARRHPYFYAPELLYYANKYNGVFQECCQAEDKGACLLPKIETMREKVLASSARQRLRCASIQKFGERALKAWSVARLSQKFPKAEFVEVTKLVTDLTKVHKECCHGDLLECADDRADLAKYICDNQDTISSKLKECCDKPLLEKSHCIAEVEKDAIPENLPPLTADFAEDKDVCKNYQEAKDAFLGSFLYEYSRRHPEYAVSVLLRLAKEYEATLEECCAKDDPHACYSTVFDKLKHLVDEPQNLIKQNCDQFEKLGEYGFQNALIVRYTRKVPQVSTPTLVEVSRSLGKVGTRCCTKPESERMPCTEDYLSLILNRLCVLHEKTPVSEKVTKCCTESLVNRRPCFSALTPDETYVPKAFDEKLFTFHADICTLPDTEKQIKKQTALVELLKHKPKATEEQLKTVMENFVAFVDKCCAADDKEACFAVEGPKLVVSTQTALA

For the compound `CS(=O)(=O)CCOC(=O)C1=CC(CCCO)=CC(C2CC2)N(Cc2cc3c(cc2Br)OCO3)C=C1C(=O)OCCS(C)(=O)=O` (stereo not given), the composite z-score in assay [1] is 1.07; in [3], -0.0224; in assay [4], 0.331; in [5], -0.0113; in assay [6] it was -0.0192; in [7], -0.0035. Moreover, the composite z-score was 0.357 in [8]; 1.11 in assay [9]; 0.598 in [10]; 0.741 in assay [11]; -0.0573 in [13]; -0.0322 in assay [14]. In addition, the composite z-score in assay [15] worked out at 0.774; in assay [16] it was 0.88; in assay [17], 0.495; in assay [18], 0.531; in assay [19], 0.45; in assay [20] it was 0.544. The same compound registered a z-score in assay [2] of -1.2. For the same compound, in [12], the composite Z-score is -0.289 (inactive).

Consider `CO[C@H]1O[C@H](CO)[C@@H](OC(=O)Nc2cccc(F)c2)[C@H](OC(=O)Nc2ccccc2)[C@H]1OC(=O)Nc1ccccc1`, for which the composite z-score in assay [1] is 1.52; in assay [3], 0.238; in assay [4], 0.183; in assay [5] it was -0.467; in assay [6], -0.0222; in assay [7], 0.536. In addition, the composite z-score in [8] was 0.919; in assay [9], 1.29; in [10], 1.53; in [11] it was -0.225; in assay [13], 0.146; in assay [14], -0.0664. Further, the composite z-score was 0.65 in assay [15]; 1.24 in assay [16]; 0.168 in assay [17]; 1.29 in [18]; 0.323 in assay [19]; 0.899 in assay [20]. The compound further displayed a z-score in [2] of -3.16. Further, the composite Z-score in [12] is 0.0063 (inactive).

For `[N-]=[N+]=NCc1ccccc1[C@H]1OC(c2ccc(OCCCO)cc2)=N[C@@]1(Cc1ccccc1)C(=O)N1CCCCC1`, the composite z-score in assay [1] was 1.37; in [3], 0.198; in assay [4] it was 1.23; in assay [5], 0.0298; in assay [6], 0.195; in assay [7] it was -0.0243. Moreover, the composite z-score in assay [8] was -0.768; in [9], 0.249; in assay [10] it was 1.43; in assay [11], 0.515; in assay [13] it was 0.234; in assay [14], -0.133. In addition, the composite z-score was 0.591 in assay [15]; 2.32 in assay [16]; 0.284 in assay [17]; 1.29 in assay [18]; -0.237 in assay [19]; 1.08 in [20]. The z-score in [2] was -2.55. Moreover, the composite Z-score in assay [12] is -0.34 (inactive).

For the compound `Cc1ccc(S(=O)(=O)N2C[C@@H](C(=O)O)[C@H](Sc3ccccc3)C[C@H]2c2ccccc2)cc1`, the composite z-score in [1] is 1.14; in assay [3], 0.0026; in assay [4], 1.61; in assay [5], -0.127; in assay [6], 0.0775; in assay [7], 0.0684. Further, the composite z-score is 1.45 in assay [8]; 1.97 in assay [9]; 0.729 in [10]; 0.855 in [11]; 0.418 in assay [13]; 0.0456 in assay [14]. The composite z-score is 0.732 in assay [15]; 1.99 in [16]; 0.89 in assay [17]; 1.29 in [18]; -0.75 in assay [19]; 1.13 in assay [20]. Moreover, the z-score in assay [2] is -0.697. The composite Z-score in [12] was -0.202 (inactive).

`CC(C)[Si](C#CCCCC#N)(Oc1ccccc1Br)C(C)C`: the composite z-score in assay [1] was 0.845; in [3], 0.0224; in assay [4], -0.154; in [5], -0.159; in assay [6], -0.0512; in [7] it was -0.0553. Further, the composite z-score in assay [8] is -0.213; in [9], 0.528; in assay [10], 0.453; in assay [11], 0.435; in assay [13], -0.0377; in assay [14] it was -0.092. Moreover, the composite z-score in assay [15] stood at 0.508; in assay [16], 0.51; in assay [17], 0.0245; in [18], 0.993; in assay [19], 0.299; in [20], 0.912. This compound also registered a z-score in assay [2] of -0.071. The composite Z-score in assay [12] is 0.147 (inactive).
